Our source for the Potency, activation and activity change, negative = inhibition values is PubChem BioAssay (NCATS).

Inconclusive results are not listed. Unmarked numbers belong to inactive results. Activity calls are given as the source filed them. Calls come from the whole dose curve; as a rule, active = well fitted curve in the direction sought with a large enough effect; inconclusive = small, poorly fitted or top-dose-only effect, or another doubt; inactive = no such curve, though single readings can be large; an effect the other way counts as inactive or inconclusive.

Experiment [1] addresses Rap guanine nucleotide exchange factor 3 (Homo sapiens) (UniProt O95398). Briefly: Confirmatory qHTS for agonist of cAMP-regulated guanine nucleotide exchange factor 3 (EPAC1) (AID 1645881).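 Note: EPAC1 catalysed release of BODIPY-GDP from Rap1B seen as fluorescence loss; 100% = effect of cAMP agonist control; nearly all actives have a fitted effect of over 75% in size.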
In experiment [2] the target is Rap guanine nucleotide exchange factor 4 (Homo sapiens) (UniProt Q8WZA2). The experiment can be described thus: Confirmatory qHTS for agonist of cAMP-regulated guanine nucleotide exchange factor 4 (EPAC2) (AID 1645884).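 Note: nucleotide exchange releases bodipy-GDP from Rap1 and this lowers its fluorescence; % is set by controls: 0 for no effect and ±100 for the full control effect; nearly all actives have a fitted effect of over 65% in size.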
The target is the same in experiment [3]. Briefly: Confirmatory qHTS for antagonist of cAMP-regulated guanine nucleotide exchange factor 4 (EPAC2) (AID 1645885). For activity change, negative = inhibition: % is set by controls: 0 for no effect and ±100 for the full control effect. Note: nearly all actives have a fitted effect of over 25% in size. Note: potency is the fitted concentration of half-maximal effect.
Experiment [4] addresses Rap guanine nucleotide exchange factor 3 (Homo sapiens) (UniProt O95398). The experiment can be described thus: Counterscreen qHTS for antagonist of cAMP-regulated guanine nucleotide exchange factor 3 (EPAC1) (AID 1645888).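 Note: fluorescence loss as bound BODIPY-GDP is released from Rap1B; % of control where 0% means no effect.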 The method in brief: (§1)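 Rap1B-BODIPY-GDP 250 nM + GDP 50 uM; cpds 7-pt, final 9.74 nM–152 uM (activator mode) or from 7.32 nM upwards (inhibitor mode); RT; FI 480/540 nm at 5 and 30 min, then ± cAMP, reread.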

Experiment [5] has the same target. The experiment can be described thus: Counterscreen qHTS for agonist of cAMP-regulated guanine nucleotide exchange factor 3 (EPAC1) (AID 1645889). Note: % of control where 0% means no effect; nearly all actives have a fitted effect of over 40% in size. The procedure, abridged:
as §1

Chain of Rap guanine nucleotide exchange factor 4 (Homo sapiens) (Q8WZA2 whole entry, looked up): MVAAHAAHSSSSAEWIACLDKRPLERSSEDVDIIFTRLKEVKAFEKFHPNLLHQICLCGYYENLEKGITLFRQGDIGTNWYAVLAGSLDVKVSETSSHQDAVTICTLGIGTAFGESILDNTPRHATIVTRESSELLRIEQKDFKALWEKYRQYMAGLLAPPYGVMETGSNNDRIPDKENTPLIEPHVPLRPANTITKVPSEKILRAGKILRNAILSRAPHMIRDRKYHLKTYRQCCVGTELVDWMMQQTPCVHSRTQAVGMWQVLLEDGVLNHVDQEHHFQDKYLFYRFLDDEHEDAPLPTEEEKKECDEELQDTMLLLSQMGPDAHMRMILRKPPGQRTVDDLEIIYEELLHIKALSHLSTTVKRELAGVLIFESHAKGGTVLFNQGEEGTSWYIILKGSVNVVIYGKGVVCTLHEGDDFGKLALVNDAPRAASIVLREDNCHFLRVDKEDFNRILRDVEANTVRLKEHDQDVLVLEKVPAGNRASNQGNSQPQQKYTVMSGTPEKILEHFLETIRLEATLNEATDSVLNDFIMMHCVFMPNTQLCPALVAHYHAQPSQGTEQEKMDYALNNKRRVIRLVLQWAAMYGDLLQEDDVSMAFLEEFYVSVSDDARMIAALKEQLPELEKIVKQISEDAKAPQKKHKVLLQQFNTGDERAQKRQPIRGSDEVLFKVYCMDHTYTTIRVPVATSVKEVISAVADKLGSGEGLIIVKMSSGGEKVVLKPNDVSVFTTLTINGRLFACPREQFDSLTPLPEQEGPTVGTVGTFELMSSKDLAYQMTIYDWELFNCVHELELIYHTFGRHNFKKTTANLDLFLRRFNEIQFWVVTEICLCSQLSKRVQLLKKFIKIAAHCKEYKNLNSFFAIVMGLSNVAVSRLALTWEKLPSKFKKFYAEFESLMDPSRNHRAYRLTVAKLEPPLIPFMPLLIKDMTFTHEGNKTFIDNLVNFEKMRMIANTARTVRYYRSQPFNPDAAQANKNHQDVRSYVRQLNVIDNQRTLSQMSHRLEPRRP
Chain of Rap guanine nucleotide exchange factor 3 (Homo sapiens) (O95398 whole entry, looked up): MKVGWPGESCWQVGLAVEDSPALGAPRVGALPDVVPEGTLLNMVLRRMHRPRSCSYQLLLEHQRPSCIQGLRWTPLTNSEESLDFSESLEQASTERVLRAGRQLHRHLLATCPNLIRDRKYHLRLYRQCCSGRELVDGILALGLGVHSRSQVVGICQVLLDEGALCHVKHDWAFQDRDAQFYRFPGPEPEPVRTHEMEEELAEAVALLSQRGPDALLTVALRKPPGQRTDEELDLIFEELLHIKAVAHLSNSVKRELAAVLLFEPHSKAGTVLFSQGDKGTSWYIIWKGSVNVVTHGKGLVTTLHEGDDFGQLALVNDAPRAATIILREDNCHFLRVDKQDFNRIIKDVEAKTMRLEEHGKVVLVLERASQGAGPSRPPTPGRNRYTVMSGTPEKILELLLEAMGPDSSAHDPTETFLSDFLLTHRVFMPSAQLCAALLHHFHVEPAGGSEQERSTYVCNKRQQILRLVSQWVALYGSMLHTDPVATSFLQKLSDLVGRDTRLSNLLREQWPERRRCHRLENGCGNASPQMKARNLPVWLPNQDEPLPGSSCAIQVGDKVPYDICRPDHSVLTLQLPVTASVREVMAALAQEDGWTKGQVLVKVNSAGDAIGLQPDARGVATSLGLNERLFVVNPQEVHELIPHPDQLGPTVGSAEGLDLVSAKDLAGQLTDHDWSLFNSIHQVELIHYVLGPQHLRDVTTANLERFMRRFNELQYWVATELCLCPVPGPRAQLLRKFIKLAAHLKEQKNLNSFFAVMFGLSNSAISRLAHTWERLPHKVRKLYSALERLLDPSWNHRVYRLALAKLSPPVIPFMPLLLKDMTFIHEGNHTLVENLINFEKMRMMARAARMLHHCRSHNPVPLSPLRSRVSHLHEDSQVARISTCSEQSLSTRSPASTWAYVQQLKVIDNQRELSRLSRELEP

With `COc1ccc(C(CCN(Cc2ccc(OC)c(OC)c2)C(C)=O)C(C)C)cc1` (stereo not given), the Potency entry in experiment [1], in experiment [2], in experiment [3], in experiment [4] and in experiment [5] was “inactive” each time.

With `O=C(Nc1c2c(nc3ccccc13)CCCC2)c1ccccc1F`, the Potency entry in experiment [1] and in experiment [3] was “inactive” each time. Besides, the activation in experiment [2] is -3.93% [at 17.1 µM, percent relative to cAMP agonist control]; in experiment [5], 12.9% [at 30.8 µM]. Moreover, the activity change, negative = inhibition in experiment [4] is -18.6% [at 30.8 µM].

As for `C[C@@H]1ON(C)[C@H]2C[C@H]3c4[nH]c5ccc(-c6ccc7c(c6)OCO7)cc5c4CCN3C(=O)[C@@H]12`, the Potency entry in experiment [1] and in experiment [3] was “inactive” in each case. Besides, the activation was 1.59% [at 17.1 µM, percent relative to cAMP agonist control] in experiment [2] and 32% [at 30.8 µM] in experiment [5]. For the same compound, the activity change, negative = inhibition in experiment [4] is -7.04% [at 30.8 µM].

With `O=C(O)C(Cc1ccccc1)N1C(=O)/C(=C/c2cccs2)SC1=S` (stereo not given), the Potency result in experiment [1], in experiment [2], in experiment [4] and in experiment [5] was “inactive” throughout. Also, the Potency in experiment [3] was 75.7 µM (active).

On to `COc1cccc2sc(N(CCCN(C)C)C(=O)C(c3ccccc3)c3ccccc3)nc12`, for which the Potency entry in experiment [1] and in experiment [3] was “inactive” throughout. Also, the activation in experiment [2] is 7.29% [at 17.1 µM, percent relative to cAMP agonist control]; in experiment [5] it was 23.9% [at 30.8 µM]. For the same compound, the activity change, negative = inhibition in experiment [4] was -0.182% [at 30.8 µM].

With `Cc1onc(-c2c(F)cccc2Cl)c1C(=O)OCc1cnc(Cl)s1`, the Potency result in experiment [1], in experiment [2], in experiment [4] and in experiment [5] was “inactive” in each case. Further, the Potency in experiment [3] is 26.9 µM (active).

With `Cc1nn(-c2ccccc2)c(Cl)c1/C=C1\SC(=S)N(CCCCCC(=O)O)C1=O`, the Potency entry in experiment [1] and in experiment [3] was “inactive” each time. For the same compound, the activation is -0.0903% [at 17.1 µM, percent relative to cAMP agonist control] in experiment [2] and 22.3% [at 30.8 µM] in experiment [5]. The activity change, negative = inhibition in experiment [4] is -15.3% [at 30.8 µM].

Consider `CC(C)CCNc1nc(-c2ccco2)c2c(c1C#N)CCCC2`, for which the Potency result in experiment [1], in experiment [2], in experiment [3], in experiment [4] and in experiment [5] was “inactive” in each case.

Consider `Cc1cc(C)n2nc(C(=O)N/N=C/c3c4ccccc4cc4ccccc34)nc2n1`, for which the Potency result in experiment [1] and in experiment [3] was “inactive” throughout. Further, the activation was 2.45% [at 17.1 µM, percent relative to cAMP agonist control] in experiment [2] and 34.9% [at 30.8 µM] in experiment [5]. Besides, in experiment [4], the activity change, negative = inhibition was 4.99% [at 30.8 µM].

For the compound `CCc1ccc2c(c1)NC(=O)C2(C)Cc1ccccc1OC` (stereo not given), the Potency result in experiment [1], in experiment [2], in experiment [3], in experiment [4] and in experiment [5] was “inactive” in each case.

As to `O=c1c2ccccc2nc(/C=C/c2cccnc2)n1Cc1ccccc1`, the Potency result in experiment [1] and in experiment [3] was “inactive” throughout. The activation in experiment [2] was 2.62% [at 17.1 µM, percent relative to cAMP agonist control]; in experiment [5], 22.2% [at 30.8 µM]. For the same compound, the activity change, negative = inhibition in experiment [4] was -16.6% [at 30.8 µM].

Take `O=C(Nc1cccc([N+](=O)[O-])c1)c1ccc2c(c1)C(=O)N(c1ccccn1)C2=O`: the Potency entry in experiment [1] and in experiment [3] was “inactive” throughout. The activation is 10.8% [at 17.1 µM, percent relative to cAMP agonist control] in experiment [2] and 12.1% [at 30.8 µM] in experiment [5]. Further, the activity change, negative = inhibition in experiment [4] is -7.46% [at 30.8 µM].

For `CCN(C(=O)Cn1c(=O)oc2cc(Cl)ccc21)c1cccc(C(F)(F)F)c1`, the Potency result in experiment [1], in experiment [2], in experiment [3], in experiment [4] and in experiment [5] was “inactive” throughout.

For the compound `N#C/C(=N\Nc1cccc(C(F)(F)F)c1)C(=O)c1ccsc1`, the Potency result in experiment [1], in experiment [2], in experiment [3], in experiment [4] and in experiment [5] was “inactive” in each case.

On to `CCOC(=O)C1=C(N)OC2=C(C(=O)CCC2)C1c1sccc1C` (stereo not given), for which the Potency entry in experiment [1] and in experiment [3] was “inactive” throughout. The activation in experiment [2] is 4.2% [at 17.1 µM, percent relative to cAMP agonist control]; in experiment [5], -1.77% [at 30.8 µM]. For the same compound, the activity change, negative = inhibition in experiment [4] was -19.9% [at 30.8 µM].

For `O=C(O)C1CC(c2ccc(F)cc2)=NO1` (stereo not given), the Potency result in experiment [1] and in experiment [3] was “inactive” each time. Also, the activation in experiment [2] is -14.9% [at 17.1 µM, percent relative to cAMP agonist control]; in experiment [5], 21.8% [at 30.8 µM]. Further, in experiment [4], the activity change, negative = inhibition is -15.4% [at 30.8 µM].

As to `O=C(/C=C/c1ccc(Br)o1)NCc1ccccc1`, the Potency entry in experiment [1] and in experiment [3] was “inactive” throughout. Besides, the activation in experiment [2] is -1.62% [at 17.1 µM, percent relative to cAMP agonist control]; in experiment [5], 21.3% [at 30.8 µM]. Besides, in experiment [4], the activity change, negative = inhibition was 13% [at 30.8 µM].

Consider `Cc1cccc2sc(N(CCCN(C)C)C(=O)CCS(=O)(=O)c3ccccc3)nc12`, for which the Potency entry in experiment [1], in experiment [2], in experiment [3], in experiment [4] and in experiment [5] was “inactive” each time.

As for `CC(C)Cn1nc(NS(=O)(=O)c2cccc3nonc23)c2cc3ccccc3nc21`, the Potency entry in experiment [1], in experiment [2], in experiment [3], in experiment [4] and in experiment [5] was “inactive” each time.

Consider `CC(=O)NS(=O)(=O)c1ccc(Nc2ccc([N+](=O)[O-])c3nonc23)cc1`, for which the Potency result in experiment [1] and in experiment [3] was “inactive” in each case. The activation in experiment [2] was 14.6% [at 17.1 µM, percent relative to cAMP agonist control]; in experiment [5], 1.5% [at 30.8 µM]. The activity change, negative = inhibition in experiment [4] is -18.4% [at 30.8 µM].
